Biological target: WDR33
Test: pooled miR-30 sensor sort-seq; sequence = guide strand
Conditions: shRNA
Note: reference of the scale not given here.

| Sequence | sensor-assay potency score (higher = more potent) |
| --- | --- |
| TTAGATTATATCGATCTCGCAT | 0.262 |
| TTGAGGACCAGAACTACCTTGT | 0.395 |
| TAAACTGTCCCTGTGGACCTGG | -0.115 |
| TAGTATATTGTAATGTAGCCAT | -0.402 |
| TACATCTCTAACATATTGCAAA | -1.19 |
| TAGGATTATTCAACATTCCTAT | -0.157 |
| TTGTAGTCTATGGTTTTTCGGT | -0.753 |
| TAGTATGGTCATTTGAGCCTGA | 0.248 |

Biological target: WDR34
Test: as above
Conditions: shRNA

| Sequence | sensor-assay potency score (higher = more potent) |
| --- | --- |
| TTCTTGAGCTTGGTGCTCCGTG | -0.384 |
| TGCTTGATCAAAACTGTGGGTT | -0.0783 |
| ATCTGCTGCTGCTCGGTCCAGT | -0.627 |
| TTGAACTCCAGACAGTAGACAG | -1.12 |
| TTGAGGGAGAGCTGCAGCGAAG | -1.68 |
| TTAAGCGTGCTCCAGTCCCCAT | -1.36 |
| TTTCTGGAGATCAAACAGCTGC | -0.424 |
| ATACTTGAGGGAGAGCTGCAGC | -0.787 |
| AATTCTTGTTCAGCTCTCGGAT | -0.793 |
| TTTGCTTGATCAAAACTGTGGG | 0.652 |
| TTGCTTGATCAAAACTGTGGGT | -0.138 |
| ATACAGACAAGACACCATCTGC | -0.609 |

Biological target: WDR38
Test: as above
Conditions: shRNA

| Sequence | sensor-assay potency score (higher = more potent) |
| --- | --- |
| ATATTTGACGTCTAGTCTGATC | -0.981 |
| TGACCGTCTCCACACTCCGTTG | -1.74 |
| TAGTCTGATCGGCAGCTCCAGA | -1.14 |
| TTGACGTCTAGTCTGATCGGCA | -0.321 |
| TTCTGAGCCTGTGAGCAGCATC | -1.23 |
| TTTGACGTCTAGTCTGATCGGC | 1.06 |
| TTTCCTGTGTTGCAGTCCCAGA | -1.04 |
| TTCAGTTGGATAAGCAGGCTGC | -0.0722 |
| TTGGTGACCCTTCAGGACCCGC | -1.34 |
| TGAGCCTGTGAGCAGCATCTGG | -1.58 |
| TTTCACTCTCCGCACGGCCAGC | -1.51 |
| TTGACCATGCGGGAATAGCCGG | -1.06 |

Biological target: WDR59
Test: as above
Conditions: shRNA

| Sequence | sensor-assay potency score (higher = more potent) |
| --- | --- |
| TAACCTGCTCCGCAGAACCTGG | -1.45 |
| TTGCAGATGGCACACTGCGTGC | -1.5 |
| TAACACTGTAACACTGGCCCTG | 0.0657 |
| TACTAGAATTTTATTAGCCAAG | -1.53 |
| TTCAGCTCGCTTCTCTCTCAGA | -0.891 |
| TTACTTTTCCATCGTCTTGATT | -0.978 |
| TTAGCTTTCATGGTGGATGTGA | 0.497 |
| TTGATCTGTCGATTGCCAGAGT | -0.462 |
